Records with an inconclusive call do not appear. Activity calls are given as the source filed them. The calls were made as follows: active = hit-call score of the fitted dose curve at least 0.9, where 1 is the maximum; inconclusive = response in the unintended direction; inactive = score below 0.9.
test: ATG_M_06_EcoTox2: Attagene TRANS-FACTORIAL EcoTox-2 HepG2 Assay for M06 Transcription Factor (Internal Marker)
Method: ATG_EcoTox2 is a cell-based, multiplexed assay created by modifying the existing Attagene TRANS-FACTORIAL system to include a panel of nuclear receptors from some or all the following species: human (Homo sapiens), african clawed frog (Xenopus laevis), rainbow trout (Oncorhynchus mykiss), japanese medaka (Oryzias latipes), and zebrafish (Danio rerio). The ECOTOX2-FACTORIAL format uses HepG2, a human liver cell line, with measurements taken at 24 hours after chemical dosing in a 24-well plate. ATG_M_06_EcoTox2 is one of 29 assay components calculated in the ATG_EcoTox2 assay. It is designed to make measurements of mRNA induction, a form of inducible reporter, as detected with fluorescence intensity signals by Reverse transcription polymerase chain reaction (RT-PCR) and Capillary electrophoresis technology.The assay endpoint ATG_M_06_EcoTox2 was analyzed in the positive analysis fitting direction relative to DMSO as the negative control and baseline of activity. Using a type of inducible reporter, measures of mRNA for gain-of-signal activity can be used to understand the background control at the transcription factor-level as they relate to the gene. Furthermore, this assay endpoint can be referred to as a secondary readout, because this assay has produced multiple assay endpoints where this one serves a background control function. To generalize the intended target to other relatable targets, this assay endpoint is annotated to the background measurement intended target family, where the subfamily is internal marker.
Human liver HepG2 cells are transiently transfected with multiple reporter transcription units (MRTUs) in 6-well plates using FuGene 6 reagent (Roche; 3 ml FuGene/1 mg DNA). The MRTU constructs are regulated by a cis-regulating element (promoter). Each RTU expresses a GAL4-UAS that regulates the transcription of a nearby target reporter gene sequence. A major difference between the CIS and TRANS system is that in CIS activities of endogenous TFs are measured, whereas the TRANS assay evaluates changes in activities of exogenous, chimeric NR-Gal4 proteins. […] At the end of 24 hour incubation, total RNA was isolated using TriZol reagent (Invitrogen). The isolated RNA is then reverse-transcribed using oligo(dT) primer and Mo-MLV reverse transcriptase (Invitrogen) with DNAse I (Ambion) treatment for 30 min. The one-tenth of the produced cDNA was amplified by PCR using Taq DNA polymerase (Invitrogen) and two reporter sequence-specific primers. The PCR products were fluorescently labeled by primer extension with 6-arboxyfluorescein (6-FAM) 5'-labeled reporter sequence-specific primer (2 min at 95 C, 20 s at 68 C and 10 min at 72 C) and these products were digested with 5U of HpaI (New England Biolabs) for 2h at 37 C. The fragments were purified using Qiaquick PCR columns (Qiagen), analyzed on an ABI 3130xL genetic analyzer (Applied Biosystems) with peak positions identified by using a set of X-rhodamine (ROX)-labeled MapMarker1000 molecular weight standards (BioVentures). The raw capillary electrophoresis data was processed using Attagraph software (Attagene).

Row | SMILES | outcome
1 | Cc1nc(-c2ccc(C(F)(F)F)cc2)sc1C(=O)NCc1ccc(OC(C)(C)C(=O)O)cc1 | inactive
2 | Cc1cccc(Nc2cc(Cl)nc(SCC(=O)O)n2)c1C | inactive
3 | C=C(c1ccc(C(=O)O)cc1)c1cc2c(cc1C)C(C)(C)CCC2(C)C | inactive
4 | C[C@]12C=CC(=O)C=C1CC[C@@H]1[C@@H]2C(=O)C[C@@]2(C)[C@H]1CC[C@]2(O)C(=O)CO | inactive
5 | CC(c1cc2ccccc2s1)N(O)C(N)=O (stereo unspecified) | inactive
6 | CC(C)OC(=O)C(C)(C)Oc1ccc(C(=O)c2ccc(Cl)cc2)cc1 | inactive
7 | CC(C)(Oc1ccc(C2CC2(Cl)Cl)cc1)C(=O)O (stereo unspecified) | inactive
8 | CC(C)(Oc1ccc(Cl)cc1)C(=O)O | inactive
9 | CC(C)(Oc1ccc(CCNC(=O)c2ccc(Cl)cc2)cc1)C(=O)O | inactive
10 | Cc1c(C)c2c(c(C)c1O)CCC(C)(COc1ccc(CC3SC(=O)NC3=O)cc1)O2 (stereo unspecified) | inactive
11 | CN(CCOc1ccc(CC2SC(=O)NC2=O)cc1)c1ccccn1 (stereo unspecified) | inactive

Reference: PubChem BioAssay AID2284359 (EPA ToxCast)
